# Earlier results as cited in PubChem BioAssay AID977611.
# Hit rate of the full screen: of about 3,900 compounds, about 3,900 (100%) were called active. No cut-off is given here; in the data, nearly all actives have Kd up to about 4200 µM. So high a share suggests a set chosen from earlier hits. This is one part of the list. Where a SMILES comes first, the peptide text is derived from it.
# Assay: PubChem AID 977611
# Settings: PDB protein-ligand complexes, literature Kd
compound,measurement,setting,value
CC[C@H](C)[C@H](NC(=O)[C@H](CO)NC(=O)[C@@H]1CCCN1C(=O)[C@H](C)N)C(=O)N[C@@H](CC(=O)O)C(=O)N[C@@H](CCCNC(N)N)C(=O)N[C@@H](CO)C(=O)N[C@H](C(=O)N[C@@H](CCCCN)C(=O)N1CCC[C@H]1C(=O)N[C@@H](C)C(=O)O)[C@@H](C)O (HELM PEPTIDE1{A.P.S.I.D.[NC(N)NCCC[C@H](N[*:1])C(=O)[*:2]].S.T.K.P.A}$$$$V2.0),Kd,"protein: mouse Gads T cell adaptor C-terminal SH3 domain, PDB entry 1h3h",0.22 µM (active)
CC(C)(CO[P+](O)(O)O[P+](O)(O)OC[C@H]1O[C@@H](n2cnc3c(N)ncnc32)[C@H](O)[C@@H]1O[P+](O)(O)O)[C@@H](O)C(=O)NCCC(=O)NCCSC(=O)c1ccc2ccccc2c1O,Kd,"protein: 1,4-Dihydroxy-2-naphthoyl-CoA synthase MenB, PDB entry 4qij",2.9 µM (active)
CC(C)(CO[P+](O)(O)O[P+](O)(O)OC[C@H]1O[C@@H](n2cnc3c(N)ncnc32)[C@H](O)[C@@H]1O[P+](O)(O)O)[C@@H](O)C(=O)NCCC(=O)NCCSC(=O)CC[C@@H]1C(=O)CC[C@]2(C)C(=O)CC[C@@H]12,Kd,"protein: HTH-type transcriptional repressor KstR2, PDB entry 4w97",0.08 µM (active)
H-LKTKLL-OH,Kd,"protein: coatomer alpha subunit, PDB entry 4j8b",16.1 µM (active)
H-KTKLL-OH,Kd,"protein: Coatomer subunit beta', PDB entry 4j78",22.5 µM (active)
CC(=O)c1ccc(N2CCN(C(=O)CN3CC[C@@H](C(=O)Nc4ccc(O)c(Cl)c4)C3)CC2)cc1,Kd,"protein: Mitogen-activated protein kinase 1 ERK2, PDB entry 4qyy",0.05 µM (active)
O=C(Nc1ccc2[nH]nc(-c3ccncc3)c2c1)[C@@H]1CCN(CC(=O)N2CCN(c3ccc(-c4ncccn4)cc3)CC2)C1,Kd,"protein: Mitogen-activated protein kinase 1 ERK2, PDB entry 4qta",0.2 µM (active)
C/C(=N\Nc1nc2ccccc2s1)c1ccc(-c2cccc(S(=O)(=O)NC(=O)CCCCCc3ccccc3)c2)o1,Kd,"protein: BCL-2-LIKE PROTEIN 1, PDB entry 3zk6",0.46 µM (active)
CNCc1ccc(C(F)(F)F)cc1,Kd,"protein: Dihydropteroate synthase BaDHPS, PDB entry 4nl1",130 µM (active)
Nc1ncnc2c1ncn2[C@@H]1O[C@@H]2CO[P+](O)(O)O[C@H]3[C@@H](O)[C@H](n4cnc5c(N)ncnc54)O[C@@H]3CO[P+](O)(O)O[C@H]2[C@H]1O,Kd,PDB entry 4qsh,8 µM (active)
same,Kd,"protein: PstA, PDB entry 4wk1",1.3 µM (active)
same,Kd,"protein: Staphylococcus aureus PII-like signal transduction protein PstA, PDB entry 4d3h",0.37 µM (active)
Nc1ncnc2c1ccn2[C@@H]1O[C@@H]2CO[P+](O)(O)O[C@H]2[C@H]1O,Kd,"protein: Potassium/sodium hyperpolarization-activated cyclic nucleotide-gated channel 4 hHCN4, PDB entry 4nvp",0.027 µM (active)
CC(=O)C(O)(O)[C@@H](O)CO[P+](O)(O)O,Kd,"protein: Transcriptional regulator LsrR, PDB entry 4l4z",2.1 µM (active)
CC(C)CC(=O)C(O)(O)[C@@H](O)CO[P+](O)(O)O,Kd,"protein: Transcriptional regulator LsrR, PDB entry 4l50",0.88 µM (active)
CC(CO)CCC[P+](O)(O)O[P+](O)(O)O (stereo not drawn),Kd,"protein: Intracellular B30.2 Domain of BTN3A1, PDB entry 4n7u",0.51 µM (active)
Nc1nc2c([nH]c[n+]2[C@@H]2O[C@H](CO[P+](O)(O)O[P+](O)(O)O)[C@@H](O)[C@H]2O)c(=O)[nH]1,Kd,"protein: Ferrous iron uptake transporter protein B FeoB(A143S mutant), PDB entry 4non",5.71 µM (active)
same,Kd,"protein: GTPase domain of Septin 10 from Schistosoma mansoni, PDB entry 4kv9",146 µM (active)
same,Kd,"protein: Interferon-induced GTP-binding protein Mx1 stalkless-MxA, PDB entry 4p4t",41 µM (active)
same,Kd,"protein: Mitochondrial dynamic protein MID51, PDB entry 4nxv",3.8 µM (active)
Nc1nc2c([nH]c[n+]2[C@@H]2O[C@H](CO[P+](O)(O)O[P+](O)(O)C[P+](O)(O)O)[C@@H](O)[C@H]2O)c(=O)[nH]1,Kd,"protein: Interferon-induced GTP-binding protein Mx1 stalkless-MxA, PDB entry 4p4s",11.5 µM (active)
Nc1nc2c([nH]c[n+]2[C@@H]2O[C@H](CO[P+](O)(O)O[P+](O)(O)O[P+](O)(O)O)[C@@H](O)[C@H]2O)c(=O)[nH]1,Kd,"protein: GTPase domain of Septin 10 from Schistosoma mansoni, PDB entry 4kva",115 µM (active)
same,Kd,"protein: eukaryotic translation initiation factor eIF5B (517-858) from Chaetomium thermophilum, PDB entry 4ncn",2.12 µM (active)
Nc1nc2c([nH]c[n+]2[C@@H]2O[C@@H]3CO[P+](O)(O)O[C@H]3[C@H]2O)c(=O)[nH]1,Kd,"protein: Cyclic nucleotide-gated potassium channel mll3241, PDB entry 4muv",1.73 µM (active)
CC(=O)N[C@H]1[C@@H](O[P+](O)(O)O[P+](O)(O)OC[C@H]2O[C@@H](n3ccc(=O)[nH]c3=O)[C@H](O)[C@@H]2O)O[C@H](CO)[C@@H](O)[C@@H]1O,Kd,"protein: UDP-N-acetylglucosamine 1-carboxyvinyltransferase(C115D mutant), PDB entry 3v4t",77 µM (active)
same,Kd,"protein: UDP-N-acetylglucosamine 1-carboxyvinyltransferase, PDB entry 3upk",50 µM (active)
CCCCCCCCCCC[C@@H](O)CC(=O)O[C@@H]1[C@@H](N)[C@@H](O[P+](O)(O)O[P+](O)(O)OC[C@H]2O[C@@H](n3ccc(=O)[nH]c3=O)[C@H](O)[C@@H]2O)O[C@H](CO)[C@H]1O,Kd,"protein: UDP-3-O-[3-hydroxymyristoyl] N-acetylglucosamine deacetylase, PDB entry 4mdt",10 µM (active)
CC1=C(SC[C@H](NC(=O)CC[C@H](N)C(=O)O)[C@H](O)NCC(=O)O)C(=O)c2ccccc2C1=O,Kd,"protein: protein yqjG, PDB entry 4g0k",4.3 µM (active)
CCCCCCCCCCCCOS(O)(O)O,Kd,"protein: Beta-lactoglobulin, PDB entry 4gny",52 µM (active)
CC[C@H](C)[C@H](NC(=O)[C@@H](NC(=O)[C@H](CC(C)C)NC(=O)[C@H](CCC(=O)O)NC(=O)[C@H](CCC(=O)O)NC(=O)[C@H](CCC(N)=O)NC(=O)[C@@H]1CCCN1C(=O)[C@H](CC(=O)O)NC(=O)[C@H](CO)NC(=O)CNC(=O)[C@H](Cc1ccc(O)cc1)NC(=O)[C@H](CC(C)C)NC(=O)[C@H](CCC(=O)O)NC(=O)[C@H](C)NC(=O)[C@H](CC(C)C)NC(=O)[C@@H](N)CCSC)[C@@H](C)CC)C(=O)O,Kd,"protein: mouse Partitioning defective 3 homolog, PDZ 3 domain, PDB entry 2koh",6 µM (active)
H-EPQYEEIPIYL-OH,Kd,"protein: P56 LCK Tyrosine kinase, PDB entry 1lcj",0.001 µM (active)
